This excerpt belongs to a sample that is enriched for hits.
RECQ1 inh: qHTS Assay for Inhibitors of RecQ-Like Dna Helicase 1 (RECQ1); ATP-dependent DNA helicase Q1 (Homo sapiens), P46063; RECQ1 DNA unwinding, red fluorescence kinetic read; Potency, µM (top dose mostly 57.3 µM), inactives show top-dose activity, negative = inhibition, actives largely listed as inhibitors; 0.54% of 240,000 active;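 note: plate controls were vehicle for no effect and no enzyme for full effect; nearly all actives have a fitted effect of over 30% in size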
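50 nM RECQ1T1 preincubated 15 min with compound in Tris pH 8.0 buffer with MgCl2, DTT, Tween-20 and 2.5 ug/ml poly(dI-dC); started with 200 nM TAMRA/BHQ-2 forked duplex and 2 mM ATP. Unwinding read as fluorescence (525/598 nm), two reads 2 h apart.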
JMJD2E inh: qHTS Assay for Inhibitors of Human Jumonji Domain Containing 2E (JMJD2E); Lysine-specific demethylase 4E (Homo sapiens), B2RXH2; JMJD2E catalytic domain, FDH-coupled NADH fluorescence (FDH is formaldehyde dehydrogenase); Potency, µM (highest dose often 57.1 µM), for inactives: at the highest dose activity change, negative = inhibition, usual class: inhibitors; 1.6% of 230,000 active; AID 2147, 2009; active = well fitted inhibition curve with a large enough effect, not every such curve was filed as active; inconclusive = small, poorly fitted or top-dose-only effect, or another doubt; inactive = no such curve, though single readings can be large or run the other way;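 note: 0% = wells with enzyme and -100% = buffer wells without enzyme; nearly all actives have a fitted effect of over 50% in size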
L3MBTL1 block: qHTS Assay for the Inhibitors of L3MBTL1. 0.66% of 230,000 active. AlphaScreen L3MBTL1–H3K9me1 peptide binding. Potency, µM (titrated, usually from 57.1 µM), for the others: at the top dose activity, negative = inhibition, most hits filed as inhibitors; note: nearly all actives have a fitted effect of over 60% in size
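L3MBTL1 (50 nM) pre-complexed 30 min with biotinylated H3(1-15)K9me1 peptide (75 nM), then compounds added for 30 min at room temperature; AlphaScreen streptavidin donor/nickel chelate acceptor beads (10 ug/mL final) read after 30 min dark incubation.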
BLM inh: qHTS Assay for Inhibitors of Bloom's syndrome helicase (BLM); RecQ-like DNA helicase BLM (Homo sapiens), P54132; Potency, µM (top dose mostly 56.1 µM), for inactives: at the top dose activity change, negative = inhibition, usual class: inhibitors; recombinant BLM DNA unwinding, fluorescence dequenching; 0.2% of 350,000 active;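 note: plate controls were vehicle for no effect and no enzyme for full effect; nearly all actives have a fitted effect of over 35% in size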
APE1 inh-1: qHTS Assay for Inhibitors of the Human Apurinic/apyrimidinic Endonuclease 1 (APE1); Potency, µM (doses to about 65.8 µM), for inactives: at the top dose activity change, negative = inhibition, usual class: inhibitors; DNA repair nuclease/redox regulator APEX1 (Homo sapiens), P27695; recombinant APE1, TAMRA/BHQ-2 abasic DNA cleavage fluorescence; 0.35% of 350,000 active;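 note: plate controls were vehicle for no effect and reference inhibitor for full effect; nearly all actives have a fitted effect of over 55% in size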
Target sequence (P27695 whole entry, looked up): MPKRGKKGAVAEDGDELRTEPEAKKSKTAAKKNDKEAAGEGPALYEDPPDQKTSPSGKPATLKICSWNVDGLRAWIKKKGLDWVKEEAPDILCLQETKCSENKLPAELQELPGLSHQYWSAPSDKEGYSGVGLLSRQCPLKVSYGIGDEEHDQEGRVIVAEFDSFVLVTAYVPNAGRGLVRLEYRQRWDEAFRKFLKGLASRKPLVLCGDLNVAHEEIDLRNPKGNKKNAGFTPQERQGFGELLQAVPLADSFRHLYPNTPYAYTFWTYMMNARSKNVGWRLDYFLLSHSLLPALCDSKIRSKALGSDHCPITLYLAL
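APE1 at 0.75 nM preincubated 15 min at room temperature with compound. Reaction then started with 50 nM double-stranded THF-abasic substrate labelled with TAMRA/BHQ-2, and 525/598 nm fluorescence read kinetically. Activity taken as third-minus-first read difference, normalized to DMSO and NSC13755 controls.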
GCN5L2 inh: qHTS Assay for Inhibitors of GCN5L2; Histone acetyltransferase KAT2A (Homo sapiens), Q92830; GCN5L2 HAT assay, ThioGlo1 CoA-SH fluorescence; Potency, µM (doses to about 58.9 µM), inactives show top-dose activity change, negative = inhibition, most hits filed as inhibitors; 0.21% of 390,000 active; AID 504327, 2011
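Compounds, pin-transferred from DMSO stocks, meet 20nM GCN5L2 for 15 min before the reaction begins with H3(1-25) peptide (75uM) and acetyl-CoA (70uM). Thiol-reactive ThioGlo1 reports CoA release over 20 min at room temperature.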
DNA dye displace: Counterscreen for APE1 Inhibitors: Fluorescent Dye Displacement Assay | shares compounds with APE1 inh-1 | DNA fluorescent dye displacement counterscreen, fluorescence | Potency, µM (series often up to 28.5 µM), without a hit: at the top dose activity change, negative = inhibition, hits mostly inhibitors | 7% of 480 active | AID 2564, 2010;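 note: loss of thiazole orange fluorescence as the dye is displaced from duplex DNA; 0% = ThO with dsDNA and no compound and -100% = ThO without dsDNA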
Endo IV inh: Counterscreen for APE1 Inhibitors: qHTS Assay for Inhibitors of Endonuclease IV | shares compounds with APE1 inh-1 | E. coli Endo IV, fluorogenic AP-site DNA cleavage | Potency, µM (series often up to 27.1 µM), for inactives: at the top dose activity change, negative = inhibition, most hits filed as inhibitors | 4% of 560 active;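 note: plate controls were uninhibited enzyme wells for no effect and no enzyme buffer wells for full effect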
APE1 inh-2: Confirmation qHTS Assay for Inhibitors of the Human Apurinic/apyrimidinic Endonuclease 1 (APE1) | purified APE1, fluorogenic abasic-site DNA cleavage | Potency, µM (series often up to 57.1 µM), inactives show at the highest dose activity change, negative = inhibition, most hits filed as inhibitors | 44% of 750 active | shares compounds with APE1 inh-1; note: nearly all actives have a fitted effect of over 30% in size
APE1 FP inh: qHTS FP-Based Assay for Inhibitors of the Human Apurinic/apyrimidinic Endonuclease 1 (APE1) | shares compounds with APE1 inh-1 | Potency, µM (doses to about 28.5 µM), for the others: top-dose activity, negative = inhibition, most hits filed as inhibitors | APE1 binding to TAMRA-labelled double-stranded DNA, fluorescence polarization displacement | 7% of 480 active
* hit, by the source's call; [ ] = remark or other dose. Unless noted, calls come from the whole dose curve; as a rule, active = well fitted curve in the direction sought with a large enough effect; inconclusive = small, poorly fitted or top-dose-only effect, or another doubt; inactive = no such curve, though single readings can be large; an effect the other way counts as inactive or inconclusive. Unless noted, % is set by controls: 0 for no effect and ±100 for the full control effect; potency is the fitted concentration of half-maximal effect.

Results for NS(=O)(=O)c1ccc(-c2ccc(C=C3C(=O)c4ccccc4C3=O)o2)cc1 ?
L3MBTL1 block: 1.8%; BLM inh: -3.1%; APE1 inh-1: 32.9%; GCN5L2 inh: 1.9%

How did COc1cc(C2OC(=O)c3c2ccc(OC)c3OC)ccc1O (centres undefined) do in these assays?
L3MBTL1 block: -0.5%; APE1 inh-1: -5.8%; GCN5L2 inh: -0.8%

Results for CCc1nnc(SCC(=O)Nc2ccc(F)cc2F)c2cc3sc(C)cc3n12 ?
BLM inh: -5.5%; GCN5L2 inh: -5.3%

How did Oc1ccc(/C=N/N2CCOCC2)c(O)c1O do in these assays?
RECQ1 inh: 11.8%; JMJD2E inh: 25.1µM*; L3MBTL1 block: 14.1µM*; BLM inh: -7.5%; APE1 inh-1: 7.08µM*; GCN5L2 inh: 2.7%; DNA dye displace: -5.4%; Endo IV inh: 20.5%; APE1 inh-2: inconclusive; APE1 FP inh: -13.4%

How did CCOC(=O)CCCCC(=O)c1[nH]c(=O)[nH]c1C[n+]1ccccc1 do in these assays?
RECQ1 inh: inactive; JMJD2E inh: 4.7%; BLM inh: -0.3%; APE1 inh-1: -1.2%; GCN5L2 inh: -2.5%

Results for COc1ccc2nc(N3CCCCC3)c(C#N)cc2c1 ?
RECQ1 inh: -2.8%; JMJD2E inh: inconclusive; L3MBTL1 block: 226.7%; BLM inh: -8.6%; APE1 inh-1: -2.6%; GCN5L2 inh: -11.3%; APE1 inh-2: inconclusive

Screens deposited in PubChem by National Center for Advancing Translational Sciences (NCATS).
